Values joined by “and” are separate entries in the source; they are usually repeats but may differ in a detail not shown here. Equal values may be shown once. In all, about 5,500 compounds went through this assay and about 2,000 (36%) were called active. Inconclusive results (about 18%) are left out. No stated cut-off is given here; in the data, active means normalized growth mostly below about 0.91 (no sharp cut-off); inconclusive means no clear call, values can overlap the other calls; inactive means mostly above about 0.92. The list shows a part of the results.
Assay: chemical genetic growth profiling, strain panel (AID 1159580);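 further: tested at 20 µM; growth read once vehicle control cultures reached saturation at 30 °C; 1 = growth at the plate median or of vehicle wells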
Conditions: growth OD
[1] = S. cerevisiae deletion strains, locus YAL013W, strain DEP1, stronger effect = lower value
[2] = S. cerevisiae deletion strains, locus YBR229C, strain ROT2, stronger effect = lower value
[3] = S. cerevisiae deletion strains, locus YDL101C, strain DUN1, stronger effect = lower value
[4] = S. cerevisiae deletion strains, locus YDR150W, strain NUM1, stronger effect = lower value
[5] = S. cerevisiae deletion strains, locus YEL061C, strain CIN8, stronger effect = lower value
[6] = S. cerevisiae deletion strains, locus YGR078C, strain PAC10, stronger effect = lower value
[7] = S. cerevisiae deletion strains, locus YHR030C, strain SLT2, stronger effect = lower value
[8] = S. cerevisiae deletion strains, locus YJR043C, strain POL32, stronger effect = lower value
[9] = S. cerevisiae deletion strains, locus YJR075W, strain HOC1, stronger effect = lower value
[10] = S. cerevisiae deletion strains, locus YLR039C, strain RIC1, stronger effect = lower value
[11] = S. cerevisiae deletion strains, locus YLR262C, strain YPT6, stronger effect = lower value
[12] = S. cerevisiae deletion strains, locus YMR263W, strain SAP30, stronger effect = lower value
[13] = S. cerevisiae deletion strains, locus YNL153C, strain GIM3, stronger effect = lower value
[14] = S. cerevisiae deletion strains, locus YNL322C, strain KRE1, stronger effect = lower value
[15] = S. cerevisiae deletion strains, locus YPL055C, strain LGE1, stronger effect = lower value
[16] = S. cerevisiae deletion strains, locus YPL241C, strain CIN2, stronger effect = lower value
[17] = S. cerevisiae strains, strain wild type, stronger effect = lower value

Measured: normalized growth

O/N=C(/CNC(c1ccccc1)(c1ccccc1)c1ccccc1)c1ccccc1
active: [7] 0.594
inactive: [1] 0.969 | [2] 0.977 | [3] 0.963 | [4] 0.9 | [5] 0.949 | [6] 0.987 | S. cerevisiae deletion strains, locus YHR087W, strain rtc3, stronger effect = lower value 1.01 | S. cerevisiae deletion strains, locus YJL187C, strain SWE1, stronger effect = lower value 0.97 | [8] 0.988 | [9] 1.02 | [10] 1.01 | S. cerevisiae deletion strains, locus YLR058C, strain SHM2 (second series), stronger effect = lower value 0.975 | S. cerevisiae deletion strains, locus YLR085C, strain ARP6, stronger effect = lower value 0.819 | [11] 1.02 | S. cerevisiae deletion strains, locus YML094W, strain GIM5, stronger effect = lower value 0.969 | S. cerevisiae deletion strains, locus YMR219W, strain ESC1, stronger effect = lower value 0.968 | [12] 0.999 | [13] 1.03 | S. cerevisiae deletion strains, locus YNL298W, strain CLA4 (second series), stronger effect = lower value 1 | [14] 0.985 | S. cerevisiae deletion strains, locus YNR030W, strain Alg12, stronger effect = lower value 0.976 | [15] 0.998 | [16] 0.964 | S. cerevisiae deletion strains, locus YPR135W, strain CTF4, stronger effect = lower value 0.758 | [17] 0.969

NCCCCNCCCN
inactive: [1] 1.01 and 0.954 | S. cerevisiae deletion strains, locus YAL040C, strain CLN3, stronger effect = lower value 0.977 | S. cerevisiae deletion strains, locus YBR021W, strain FUR4, stronger effect = lower value 1.11 | [2] 0.997 | S. cerevisiae deletion strains, locus YCL029C, strain bik1, stronger effect = lower value 0.95 | S. cerevisiae deletion strains, locus YCL061C, strain MRC1 (second series), stronger effect = lower value 0.982 | S. cerevisiae deletion strains, locus YDL035C, strain GPR1, stronger effect = lower value 1.02 | S. cerevisiae deletion strains, locus YDL074C, strain BRE1, stronger effect = lower value 0.98 | [3] 0.981 | S. cerevisiae deletion strains, locus YDL134C, strain PPH21, stronger effect = lower value 1.01 | S. cerevisiae deletion strains, locus YDL185W, strain tfp1, stronger effect = lower value 0.946 | S. cerevisiae deletion strains, locus YDL192W, strain arf1, stronger effect = lower value 0.983 | S. cerevisiae deletion strains, locus YDR101C, strain arx1, stronger effect = lower value 0.988 | [4] 0.978 and 1 | S. cerevisiae deletion strains, locus YDR162C, strain NBP2, stronger effect = lower value 0.998 | S. cerevisiae deletion strains, locus YDR318W, strain mcm21, stronger effect = lower value 0.987 | S. cerevisiae deletion strains, locus YDR363W, strain ESC2, stronger effect = lower value 0.971 | S. cerevisiae deletion strains, locus YDR388W, stronger effect = lower value 0.996 | S. cerevisiae deletion strains, locus YDR502C, strain sam2, stronger effect = lower value 1.01 | [5] 0.995 | S. cerevisiae deletion strains, locus YER002W, strain NOP16, stronger effect = lower value 0.991 | S. cerevisiae deletion strains, locus YER110C, stronger effect = lower value 0.979 | S. cerevisiae deletion strains, locus YER155C, strain BEM2, stronger effect = lower value 1.01 | S. cerevisiae deletion strains, locus YER167W, strain BCK2, stronger effect = lower value 1 | S. cerevisiae deletion strains, locus YGL078C, strain dbp3, stronger effect = lower value 0.981 | S. cerevisiae deletion strains, locus YGL086W, strain mad1, stronger effect = lower value 0.996 | S. cerevisiae deletion strains, locus YGL248W, strain PDE1, stronger effect = lower value 1 | [6] 0.972 | S. cerevisiae deletion strains, locus YGR135W, strain pre9, stronger effect = lower value 0.999 | S. cerevisiae deletion strains, locus YGR229C, strain SMI1, stronger effect = lower value 0.991 | S. cerevisiae deletion strains, locus YGR252W, strain gcn5, stronger effect = lower value 1.13 | [7] 0.985 and 0.976 | S. cerevisiae deletion strains, locus YHR079C, strain IRE1 (second series), stronger effect = lower value 0.981 | S. cerevisiae deletion strains, locus YHR079C, strain IRE1, stronger effect = lower value 0.985 | S. cerevisiae deletion strains, locus YHR094C, strain hxt1, stronger effect = lower value 0.972 | S. cerevisiae deletion strains, locus YHR129C, strain ARP1, stronger effect = lower value 0.989 | S. cerevisiae deletion strains, locus YHR200W, strain rpn10, stronger effect = lower value 0.992 | S. cerevisiae deletion strains, locus YIL066C, strain RNR3, stronger effect = lower value 0.99 | S. cerevisiae deletion strains, locus YIL073C, strain SPO22, stronger effect = lower value 0.722 | S. cerevisiae deletion strains, locus YIR030C, strain dcg1, stronger effect = lower value 0.99 | S. cerevisiae deletion strains, locus YJL095W, strain BCK1, stronger effect = lower value 0.977 and 1.02 | S. cerevisiae deletion strains, locus YJL134W, strain LCB3, stronger effect = lower value 0.995 | S. cerevisiae deletion strains, locus YJL168C, strain set2, stronger effect = lower value 0.991 | S. cerevisiae deletion strains, locus YJL187C, strain SWE1 (second series), stronger effect = lower value 0.964 | [8] 1 | S. cerevisiae deletion strains, locus YJR066W, strain TOR1, stronger effect = lower value 0.931 | [9] 0.995 and 1 | S. cerevisiae deletion strains, locus YKL009W, strain mrt4, stronger effect = lower value 0.991 | S. cerevisiae deletion strains, locus YKL068W, stronger effect = lower value 0.977 | S. cerevisiae deletion strains, locus YKL085W, strain MDH1 (second series), stronger effect = lower value 0.985 | S. cerevisiae deletion strains, locus YKL085W, strain MDH1, stronger effect = lower value 0.985 | S. cerevisiae deletion strains, locus YKL190W, strain CNB1, stronger effect = lower value 0.988 | S. cerevisiae deletion strains, locus YKR001C, strain vps1, stronger effect = lower value 0.971 | [10] 0.973 | S. cerevisiae deletion strains, locus YLR058C, strain SHM2, stronger effect = lower value 0.985 | S. cerevisiae deletion strains, locus YLR102C, strain apc9, stronger effect = lower value 0.991 | S. cerevisiae deletion strains, locus YLR113W, strain HOG1, stronger effect = lower value 1.05 | [11] 0.96 | S. cerevisiae deletion strains, locus YLR268W, strain sec22, stronger effect = lower value 0.928 | S. cerevisiae deletion strains, locus YLR330W, strain CHS5, stronger effect = lower value 0.991 | S. cerevisiae deletion strains, locus YLR342W, strain FKS1 (second series), stronger effect = lower value 1.04 | S. cerevisiae deletion strains, locus YLR371W, strain rom2, stronger effect = lower value 0.979 | S. cerevisiae deletion strains, locus YLR418C, strain cdc73, stronger effect = lower value 1.01 | S. cerevisiae deletion strains, locus YML016C, strain PPZ1, stronger effect = lower value 0.988 | S. cerevisiae deletion strains, locus YML124C, strain tub3, stronger effect = lower value 0.986 | S. cerevisiae deletion strains, locus YMR078C, strain ctf18, stronger effect = lower value 0.999 | S. cerevisiae deletion strains, locus YMR223W, strain ubp8, stronger effect = lower value 1.03 | [12] 0.978 and 0.977 | S. cerevisiae deletion strains, locus YMR307W, strain GAS1, stronger effect = lower value 1.12 and 0.988 | S. cerevisiae deletion strains, locus YNL067W, strain RPL9B, stronger effect = lower value 0.972 | S. cerevisiae deletion strains, locus YNL128W, strain TEP1, stronger effect = lower value 1.01 | [13] 0.971 and 1.03 | S. cerevisiae deletion strains, locus YNL175C, strain NOP13, stronger effect = lower value 1 | S. cerevisiae deletion strains, locus YNL183C, strain NPR1, stronger effect = lower value 0.959 | S. cerevisiae deletion strains, locus YNL197C, strain WHI3, stronger effect = lower value 0.988 | S. cerevisiae deletion strains, locus YNL224C, strain SQS1, stronger effect = lower value 0.98 | S. cerevisiae deletion strains, locus YNL233W, strain BNI4, stronger effect = lower value 0.98 | S. cerevisiae deletion strains, locus YNL250W, strain rad50, stronger effect = lower value 0.962 | S. cerevisiae deletion strains, locus YNL271C, strain bni1, stronger effect = lower value 0.977 | S. cerevisiae deletion strains, locus YNL298W, strain CLA4, stronger effect = lower value 0.981 | S. cerevisiae deletion strains, locus YNL307C, strain MCK1, stronger effect = lower value 0.975 | [14] 0.988 and 0.982 | S. cerevisiae deletion strains, locus YNR052C, strain pop2, stronger effect = lower value 0.995 | S. cerevisiae deletion strains, locus YOL006C, strain TOP1, stronger effect = lower value 0.776 | S. cerevisiae deletion strains, locus YOL012C, strain htz1 0.74 | S. cerevisiae deletion strains, locus YOL147C, strain pex11, stronger effect = lower value 0.982 | S. cerevisiae deletion strains, locus YOR061W, strain CKA2, stronger effect = lower value 0.996 | S. cerevisiae deletion strains, locus YOR069W, strain VPS5, stronger effect = lower value 0.996 | S. cerevisiae deletion strains, locus YOR083W, strain WHI5 (second series), stronger effect = lower value 0.915 | S. cerevisiae deletion strains, locus YOR136W, strain idh2, stronger effect = lower value 0.996 | S. cerevisiae deletion strains, locus YOR144C, strain elg1, stronger effect = lower value 0.996 | S. cerevisiae deletion strains, locus YOR184W, strain ser1, stronger effect = lower value 0.953 | S. cerevisiae deletion strains, locus YOR231W, strain MKK1, stronger effect = lower value 0.989 | S. cerevisiae deletion strains, locus YOR316C, strain cot1, stronger effect = lower value 0.979 | [15] 1.03 | [16] 0.997 | S. cerevisiae deletion strains, locus YPL256C, strain CLN2, stronger effect = lower value 0.974 | S. cerevisiae deletion strains, locus YPR119W, strain clb2, stronger effect = lower value 0.979 | S. cerevisiae deletion strains, locus YPR141C, strain kar3, stronger effect = lower value 0.991 | S. cerevisiae deletion strains, locus YPR163C, strain tif3, stronger effect = lower value 0.984 | S. cerevisiae deletion strains, locus YPR167C, strain met16, stronger effect = lower value 0.982 | S. cerevisiae deletion strains, strain wtn01, stronger effect = lower value 0.993 | [17] 1.01

From PubChem BioAssay AID1159580 (chemical genetic matrix, 2015)
